Source: PubChem BioAssay AID2284350 (EPA ToxCast)
Results filed as inconclusive are left out. The source made the active and inactive calls. Rule for the calls: active = hit-call score of the fitted dose curve at least 0.9, where 1 is the maximum; inconclusive = response in the unintended direction; inactive = score below 0.9.

Test system: zebrafish Peroxisome Proliferator-activated Receptor alpha (PPARa), gene 563298
Experiment: ATG_zfPPARa_EcoTox2: Attagene TRANS-FACTORIAL EcoTox-2 HepG2 Assay for zebrafish Peroxisome Proliferator-activated Receptor alpha (PPARa)
Protocol: ATG_EcoTox2 is a cell-based, multiplexed assay created by modifying the existing Attagene TRANS-FACTORIAL system to include a panel of nuclear receptors from some or all the following species: human (Homo sapiens), african clawed frog (Xenopus laevis), rainbow trout (Oncorhynchus mykiss), japanese medaka (Oryzias latipes), and zebrafish (Danio rerio). The ECOTOX2-FACTORIAL format uses HepG2, a human liver cell line, with measurements taken at 24 hours after chemical dosing in a 24-well plate. ATG_zfPPARa_EcoTox2 is one of 29 assay components calculated in the ATG_EcoTox2 assay. It is designed to make measurements of mRNA induction, a form of inducible reporter, as detected with fluorescence intensity signals by Reverse transcription polymerase chain reaction (RT-PCR) and Capillary electrophoresis technology.The assay endpoint ATG_zfPPARa_EcoTox2 was analyzed in the positive analysis fitting direction relative to DMSO as the negative control and baseline of activity. Using a type of inducible reporter, measures of mRNA for gain-of-signal activity can be used to understand the reporter gene at the transcription factor-level as they relate to the gene PPARa. Furthermore, this assay endpoint can be referred to as a primary readout, because this assay has produced multiple assay endpoints where this one serves a reporter gene function. To generalize the intended target to other relatable targets, this assay endpoint is annotated to the nuclear receptor intended target family, where the subfamily is non-steroidal.
Human liver HepG2 cells are transiently transfected with multiple reporter transcription units (MRTUs) in 6-well plates using FuGene 6 reagent (Roche; 3 ml FuGene/1 mg DNA). The MRTU constructs are regulated by a cis-regulating element (promoter). Each RTU expresses a GAL4-UAS that regulates the transcription of a nearby target reporter gene sequence. A major difference between the CIS and TRANS system is that in CIS activities of endogenous TFs are measured, whereas the TRANS assay evaluates changes in activities of exogenous, chimeric NR-Gal4 proteins. […] At the end of 24 hour incubation, total RNA was isolated using TriZol reagent (Invitrogen). The isolated RNA is then reverse-transcribed using oligo(dT) primer and Mo-MLV reverse transcriptase (Invitrogen) with DNAse I (Ambion) treatment for 30 min. The one-tenth of the produced cDNA was amplified by PCR using Taq DNA polymerase (Invitrogen) and two reporter sequence-specific primers. The PCR products were fluorescently labeled by primer extension with 6-arboxyfluorescein (6-FAM) 5'-labeled reporter sequence-specific primer (2 min at 95 C, 20 s at 68 C and 10 min at 72 C) and these products were digested with 5U of HpaI (New England Biolabs) for 2h at 37 C. The fragments were purified using Qiaquick PCR columns (Qiagen), analyzed on an ABI 3130xL genetic analyzer (Applied Biosystems) with peak positions identified by using a set of X-rhodamine (ROX)-labeled MapMarker1000 molecular weight standards (BioVentures). The raw capillary electrophoresis data was processed using Attagraph software (Attagene).

Q: With `C=C(c1ccc(C(=O)O)cc1)c1cc2c(cc1C)C(C)(C)CCC2(C)C` as the compound, how does the outcome read?
A: inactive

Q: For `Cc1ccc(C)c(OCCCC(C)(C)C(=O)O)c1`, which AC50 is on record?
A: 73.6 µM (active)

Q: For `CC(C)(Oc1ccc(C2CC2(Cl)Cl)cc1)C(=O)O` (configuration not stated), which AC50 is on record?
A: 71.9 µM (active)

Q: Which AC50 does the source give for `Cc1cccc(Nc2cc(Cl)nc(SCC(=O)O)n2)c1C` here?
A: 8.62 µM (active)

Q: How did the outcome turn out when `C[C@@H]1C[C@H]2[C@@H]3CCC4=CC(=O)C=C[C@]4(C)[C@@]3(F)[C@@H](O)C[C@]2(C)[C@@]1(O)C(=O)COP(=O)(O)O` was run?
A: inactive

Q: For `CC(C)OC(=O)C(C)(C)Oc1ccc(C(=O)c2ccc(Cl)cc2)cc1`, which outcome is on record?
A: inactive

Q: How did the outcome turn out when `CN(CCOc1ccc(CC2SC(=O)NC2=O)cc1)c1ccccn1` (configuration not stated) was run?
A: inactive

Q: `CC(c1cc2ccccc2s1)N(O)C(N)=O` (configuration not stated) was tested. Which outcome did it give?
A: inactive

Q: How did the outcome turn out when `Cc1c(C)c2c(c(C)c1O)CCC(C)(COc1ccc(CC3SC(=O)NC3=O)cc1)O2` (configuration not stated) was run?
A: inactive

Q: For `Cc1nc(-c2ccc(C(F)(F)F)cc2)sc1C(=O)NCc1ccc(OC(C)(C)C(=O)O)cc1`, which AC50 is on record?
A: 0.0769 µM (active)

Q: With `CC(C)(Oc1ccc(CCNC(=O)c2ccc(Cl)cc2)cc1)C(=O)O` as the compound, how does the AC50 read?
A: 21.6 µM (active)

Q: How did the outcome turn out when `CC(C)(Oc1ccc(Cl)cc1)C(=O)O` was run?
A: inactive
